Results on one compound are retold here after ChEMBL document CHEMBL2218924, “A broad activity screen in support of a chemogenomic map for kinase signalling research and drug discovery” (Biochem J, 2013).

The structures appear in SMILES notation.

Assay [1] has as its target Tyrosine-protein kinase SYK (Homo sapiens) (UniProt P43405). As to conditions: at 10 µM.
Assay [2] deals with T1, Mitogen-activated protein kinase kinase kinase 7 (Homo sapiens) (UniProt O43318).
T1 sequence (whole entry): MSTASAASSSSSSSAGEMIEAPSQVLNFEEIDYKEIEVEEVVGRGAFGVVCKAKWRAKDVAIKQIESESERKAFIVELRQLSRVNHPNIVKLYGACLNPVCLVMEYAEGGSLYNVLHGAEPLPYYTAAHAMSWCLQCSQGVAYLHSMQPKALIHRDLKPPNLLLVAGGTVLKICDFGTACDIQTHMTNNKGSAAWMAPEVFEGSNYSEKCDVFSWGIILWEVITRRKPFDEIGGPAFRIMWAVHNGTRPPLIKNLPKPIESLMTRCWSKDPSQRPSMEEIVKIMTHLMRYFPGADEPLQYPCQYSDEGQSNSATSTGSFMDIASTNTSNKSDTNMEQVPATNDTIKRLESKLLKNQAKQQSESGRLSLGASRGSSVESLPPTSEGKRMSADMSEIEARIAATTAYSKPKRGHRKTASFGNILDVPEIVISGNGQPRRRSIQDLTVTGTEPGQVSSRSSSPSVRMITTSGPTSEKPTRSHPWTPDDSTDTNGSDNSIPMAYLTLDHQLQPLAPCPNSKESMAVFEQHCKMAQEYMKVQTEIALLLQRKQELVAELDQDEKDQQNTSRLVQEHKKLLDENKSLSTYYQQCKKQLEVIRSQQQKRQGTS
As to conditions: at 1 µM.

Assay [3] deals with T1, Mitogen-activated protein kinase kinase kinase 7 (Homo sapiens). As to conditions: at 10 µM.
Assay [4] addresses T2, Serine/threonine-protein kinase TAO1 (Homo sapiens) (UniProt Q7L7X3).
T2 sequence (whole entry): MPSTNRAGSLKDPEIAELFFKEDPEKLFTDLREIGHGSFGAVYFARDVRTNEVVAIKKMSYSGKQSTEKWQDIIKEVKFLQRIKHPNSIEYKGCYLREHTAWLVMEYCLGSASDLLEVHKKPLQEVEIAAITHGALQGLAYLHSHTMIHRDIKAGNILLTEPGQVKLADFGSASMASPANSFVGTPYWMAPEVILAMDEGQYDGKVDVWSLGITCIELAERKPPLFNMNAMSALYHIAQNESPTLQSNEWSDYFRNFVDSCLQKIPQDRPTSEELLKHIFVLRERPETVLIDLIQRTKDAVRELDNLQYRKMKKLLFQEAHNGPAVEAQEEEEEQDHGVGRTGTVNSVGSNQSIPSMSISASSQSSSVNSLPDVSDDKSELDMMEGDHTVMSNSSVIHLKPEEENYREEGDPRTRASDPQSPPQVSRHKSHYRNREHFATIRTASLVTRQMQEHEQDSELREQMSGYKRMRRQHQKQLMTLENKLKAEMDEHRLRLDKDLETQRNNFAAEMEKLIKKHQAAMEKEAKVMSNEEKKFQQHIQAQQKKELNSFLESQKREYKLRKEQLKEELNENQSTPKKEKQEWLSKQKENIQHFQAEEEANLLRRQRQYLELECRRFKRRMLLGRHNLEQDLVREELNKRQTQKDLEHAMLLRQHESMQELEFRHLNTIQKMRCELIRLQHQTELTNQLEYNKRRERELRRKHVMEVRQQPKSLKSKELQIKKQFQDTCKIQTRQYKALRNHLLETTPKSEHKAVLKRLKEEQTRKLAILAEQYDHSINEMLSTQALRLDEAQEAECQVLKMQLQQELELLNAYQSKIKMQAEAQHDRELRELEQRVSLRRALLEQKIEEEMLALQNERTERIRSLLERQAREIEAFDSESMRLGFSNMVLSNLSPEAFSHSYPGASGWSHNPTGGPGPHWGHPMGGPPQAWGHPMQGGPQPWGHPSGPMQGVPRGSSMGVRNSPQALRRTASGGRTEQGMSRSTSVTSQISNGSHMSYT
The conditions noted are these: at 1 µM.

Assay [5] concerns the target T2, Serine/threonine-protein kinase TAO1 (Homo sapiens). As to conditions: at 10 µM.
Assay [6] has as its target T3, Serine/threonine-protein kinase TAO2 (Homo sapiens) (UniProt Q9UL54).
T3 sequence (whole entry): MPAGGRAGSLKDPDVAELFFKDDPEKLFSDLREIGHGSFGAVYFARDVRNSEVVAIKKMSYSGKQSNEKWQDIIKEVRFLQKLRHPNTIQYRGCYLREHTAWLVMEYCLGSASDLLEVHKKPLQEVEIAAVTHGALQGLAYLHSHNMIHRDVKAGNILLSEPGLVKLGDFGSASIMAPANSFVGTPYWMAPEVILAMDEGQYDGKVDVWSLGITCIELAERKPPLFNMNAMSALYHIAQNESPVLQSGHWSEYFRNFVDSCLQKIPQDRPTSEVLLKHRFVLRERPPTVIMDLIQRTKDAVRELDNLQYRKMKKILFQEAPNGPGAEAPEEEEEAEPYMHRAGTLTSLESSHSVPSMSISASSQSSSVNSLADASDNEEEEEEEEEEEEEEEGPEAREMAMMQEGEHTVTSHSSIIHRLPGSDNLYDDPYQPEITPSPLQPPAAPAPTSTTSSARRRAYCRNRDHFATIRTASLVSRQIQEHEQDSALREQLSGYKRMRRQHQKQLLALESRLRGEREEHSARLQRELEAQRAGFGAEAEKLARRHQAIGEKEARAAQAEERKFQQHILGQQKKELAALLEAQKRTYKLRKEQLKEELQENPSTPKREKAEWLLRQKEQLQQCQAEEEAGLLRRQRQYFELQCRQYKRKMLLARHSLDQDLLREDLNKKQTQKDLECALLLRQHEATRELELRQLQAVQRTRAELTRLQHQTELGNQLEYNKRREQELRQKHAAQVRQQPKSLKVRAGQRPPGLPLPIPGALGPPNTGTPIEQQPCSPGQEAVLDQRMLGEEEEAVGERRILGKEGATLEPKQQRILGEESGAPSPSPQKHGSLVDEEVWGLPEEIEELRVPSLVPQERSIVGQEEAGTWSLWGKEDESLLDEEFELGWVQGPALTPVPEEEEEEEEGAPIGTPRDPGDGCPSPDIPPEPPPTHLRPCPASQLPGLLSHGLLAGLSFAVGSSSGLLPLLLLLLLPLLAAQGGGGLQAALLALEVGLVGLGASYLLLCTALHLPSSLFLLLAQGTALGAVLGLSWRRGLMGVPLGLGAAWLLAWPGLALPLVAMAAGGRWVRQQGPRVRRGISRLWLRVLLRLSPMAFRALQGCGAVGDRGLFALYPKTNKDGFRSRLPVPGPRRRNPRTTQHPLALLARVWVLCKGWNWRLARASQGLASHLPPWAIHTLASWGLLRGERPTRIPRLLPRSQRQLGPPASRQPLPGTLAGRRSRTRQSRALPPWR
The conditions noted are these: at 1 µM.

The target of assay [7] is T3, Serine/threonine-protein kinase TAO2 (Homo sapiens). The conditions noted are these: at 10 µM.
For assay [8], the target named is T4, Serine/threonine-protein kinase TAO3 (Homo sapiens) (UniProt Q9H2K8).
T4 sequence (whole entry): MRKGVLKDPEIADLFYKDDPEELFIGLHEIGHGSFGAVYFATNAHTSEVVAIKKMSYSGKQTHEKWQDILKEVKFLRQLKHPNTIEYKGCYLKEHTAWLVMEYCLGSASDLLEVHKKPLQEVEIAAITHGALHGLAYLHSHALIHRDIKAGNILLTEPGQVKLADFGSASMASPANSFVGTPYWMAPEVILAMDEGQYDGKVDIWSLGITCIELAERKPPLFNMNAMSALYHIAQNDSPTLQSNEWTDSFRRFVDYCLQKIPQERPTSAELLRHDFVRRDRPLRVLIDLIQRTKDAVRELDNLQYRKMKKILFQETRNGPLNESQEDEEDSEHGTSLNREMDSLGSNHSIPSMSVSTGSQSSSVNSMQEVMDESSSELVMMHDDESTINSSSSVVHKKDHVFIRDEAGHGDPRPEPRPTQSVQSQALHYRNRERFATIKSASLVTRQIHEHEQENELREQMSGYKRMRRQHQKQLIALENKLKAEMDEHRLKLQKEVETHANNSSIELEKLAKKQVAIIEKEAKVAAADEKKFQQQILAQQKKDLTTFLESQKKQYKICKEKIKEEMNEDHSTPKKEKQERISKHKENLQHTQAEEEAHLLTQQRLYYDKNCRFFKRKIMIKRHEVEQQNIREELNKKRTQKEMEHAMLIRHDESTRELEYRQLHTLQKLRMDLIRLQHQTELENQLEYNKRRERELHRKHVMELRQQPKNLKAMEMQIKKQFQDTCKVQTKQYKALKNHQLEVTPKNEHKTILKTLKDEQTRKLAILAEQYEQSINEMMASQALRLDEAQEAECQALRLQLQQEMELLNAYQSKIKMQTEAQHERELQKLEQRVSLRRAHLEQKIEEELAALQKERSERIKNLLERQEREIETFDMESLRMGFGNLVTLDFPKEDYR
As to conditions: at 1 µM.

For `COc1cc2ncnc(N3CCN(C(=O)Nc4ccc(Oc5ccccc5)cc4)CC3)c2cc1OC`, the residual activity in assay [1] is 83%; in assay [2], 85%; in assay [3], 82%; in assay [4], 94%; in assay [5], 78%; in assay [6], 95%. The residual activity in assay [7] was 64%; in assay [8], 85%.
